# ± gives the standard deviation of the averaged measurements. Over roughly 25,000 sequences, “ln(normalized median fluorescence intensity)” has its median near 8.9; the highest 2% begin near 10. Many of the other results were omitted from the sample, so the highest values are more common in it than they were.
# System: PfAP2-LT AP2 domain (GST-tagged)
# Experiment: gcPBM binding intensity (ln(normalized median fluorescence intensity)); higher = stronger DNA binding
# In short: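 An Agilent 4 × 180k array carrying primer-extended double-stranded 36-bp intergenic genomic probes and negative controls received GST-tagged P. falciparum DNA-binding domains expressed in E. coli, about 25 μg on average, for 1 h. The binding buffer contained 1× PBS, 1% milk, 0.2 mg/ml BSA, 0.5% salmon testes DNA and 0.03% Triton X-100. Binding intensity is the top Masliner-normalised natural-log median intensity across replicate spots of either probe orientation, read after Alexa488 anti-GST antibody staining and a 488 nm scan.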
row,Sequence,gcPBM binding intensity (ln)
1,TACTAAGAAGTATTTACACACCAACAAGGCGAAAAA [CACACA_site2944],8.88 ± 0.44
2,CATATACGCAAACACACACACATATATATATATATA [CACACA_site501],10.3 ± 0.27
3,AAAAAAAACAGACACACACACATACACATACATACA [CACACA_site2857],10.2 ± 0.19
4,GGTATACGCAAGTATACACACATATATATATATATA [CACACA_site3240],10.01 ± 0.042
5,TTTTTTATGATTAACACACACACAAAAAAAAAAAAA [CACACA_site4130],9.03 ± 0.32
6,AAAAAACAAAAACACACGCACACAAAAAAAAAAAAA [CACACA_site802],9.4 ± 0.33
7,TAACCATACATACATACACACACACCCACATATATA [CACACA_site8951],9.95 ± 0.13
8,TTATTTATAAATATTAATTTTTTTTTTTTTTTTTTT [XGTACX_negctrl_site105],8.01 ± 0.5
9,AAAAAAAAAAGACACACACACATATAAATATAAATA [CACACA_site6899],9.81 ± 0.26
10,TAAAATTATTAATGAGTGCATTATAAAATCTATATA [GTGCAC_site9493],8.38 ± 0.46
11,TGTTTGAATATAATCACACATTTATATAAAAAGTTA [CACACA_site5237],8.39 ± 0.32
12,TAAATACAGACATACACACATACACCCACATATATA [CACACA_site547],9.76 ± 0.38
13,TCTTTATCTTCTTATACACACATTTATTAAAAAAAA [CACACA_site445],8.55 ± 0.4
14,TACACAAATATATATATATATATATATATATATATA [XGTACX_negctrl_site305],10 ± 0.5
15,TATAATCATATACACGCATGTATAAAATTTAATACT [TGCATGCA_site700],8.96 ± 0.35
16,CCATAAAAAGGATACACACACACACCGACATATATA [CACACA_site4653],10.2 ± 0.23
17,TATAATCCATAAGAAGCACACACATATATATATATT [CACACA_site8394],9.41 ± 0.3
18,TACACGCATAAACACACACACACACCCATATATATA [CACACA_site8114],10.24 ± 0.05
19,CTAAAATACGAACACACACACACATATAAATAAATA [CACACA_site7872],10.2 ± 0.33
20,TTTTTAATCATAATATGTACATATAAAAATGGTTTG [XGTACX_site3996],8.54 ± 0.41
21,AAAAAAAGAAAAAAAACACACACAAATATAAATAAA [CACACA_site8309],9.46 ± 0.39
22,GTTATTGAAAAAATAGTGCAATATAACAAAGTAAAA,8.85 ± 0.48
23,CACGCATACGGACACACACACACACCGATATATATA [CACACA_site4521],9.89 ± 0.33

row,Sequence,gcPBM binding intensity (ln)
1,TATACTTTATATATTTTGTATATATATTTTTTTTAT [TGCATGCA_negctrl_site530],8.8 ± 0.48
2,CACCCATACAGACATACACACACATATATATTAATA [CACACA_site8077],9.67 ± 0.27
3,CATAGATACATACACGCACACACATATATATATATA [CACACA_site13],10.2 ± 0.17
4,TTTTTTTTTTAAATGTGTCCTCATTATAATATATGT [XGTACX_site5331],8.65 ± 0.47
5,ATTATAATTATTTTGTTGCACTATTTTTGTAGGCCA [GTGCAC_site9734],8.8 ± 0.49
6,TTGGCATACAGACACACACACACACCCCCACATATA [CACACA_site590],10.09 ± 0.085
7,TATTAAAGATACTCGGTATAAATAAATTTTAATGTG [XGTACX_negctrl_site239],8.54 ± 0.52
8,AAAAAAAAAAAAAACACACAAACAAATGAATAAATA [CACACA_site3300],8.99 ± 0.54
9,TTCGTCTTTTTTCTCACACACCCTTTTTATTAAAAG [CACACA_site7225],9.05 ± 0.6
10,CAAAAAAACAAACACACACACACACCCATATATATA [CACACA_site3653],10.25 ± 0.085
11,TGTCTTATTTATATTACACACTATATGAAAAAATAT [CACACA_site6807],8.6 ± 0.38
12,TTGGCATACAGACACACACACACACGCCCACATATA [CACACA_site6425],10.1 ± 0.38
13,TAAAATATATATATGTGTACATAACATATAATTTTT [XGTACX_site1725],8.6 ± 0.46
14,ATACAAATTGTTTAAAGTACAAATTACACCTCTTAA [XGTACX_site6888],8.62 ± 0.44
15,ATACTAAAAAGTATCTGTACTTATTTTAAAAATAAA [XGTACX_site4116],8.19 ± 0.53
16,AAAAAGATAAAATATACATGCATATATAATATACAT [TGCATGCA_site488],8.94 ± 0.4
17,TGAAAATATTTTATATGTACATATATTATCAATACA [XGTACX_site92],8.64 ± 0.38
18,TATAAGTGCCGTTATACACACGTTATATAAATATTA [CACACA_site4401],8.81 ± 0.4
19,CAAAACATTTTATCTACACACATATATAAATAAATA [CACACA_site3220],8.88 ± 0.38
20,ATGTATAATATTTTCACACACAAGAAAAAAGAAAAG [CACACA_site3591],9.27 ± 0.36
21,AACAAATACAGACACACACACACACCCAAAAAAAAA [CACACA_site515],10.2 ± 0.26
22,TACACCCAGAAATGCACACACATATATATATATATA [CACACA_site5289],10.26 ± 0.071
23,TTACACAAGGATAAAAACATATGTATGATTATATAT [CACACA_negctrl_site654],8.89 ± 0.47

row,Sequence,gcPBM binding intensity (ln)
1,AGGAACATTTACGCCCCACACACCTACCAACAAAAA [CACACA_site3827],9.59 ± 0.23
2,AAATTGTCAAAACACGCACACACATATACATAATAA [CACACA_site1743],9.62 ± 0.36
3,ATTTTTTTTGTTTATTCTTATGTGGTTATTAAATTA [CACACA_negctrl_site1000],8.72 ± 0.52
4,CTAGCAAATACATACACACACACACCCATACATATA [CACACA_site3496],9.95 ± 0.18
5,ATATATAATATATATGCATGTGACATTAATAATATA [TGCATGCA_site880],8.81 ± 0.4
6,AAATTATAATATAATACACACATAAAAAAAAAATCA [CACACA_site3634],9 ± 0.44
7,AATAACCACAGACACACACACATATAAATATAAATA [CACACA_site7631],10 ± 0.46
8,AAGGATCACAGACAAACACACATATATATATATATA [CACACA_site4469],10.1 ± 0.16
9,CACACCCACCAACACACACACAAAAAAAAAAAGAAA [CACACA_site500],9.56 ± 0.47
10,ATAATTGTTTCTTTCTCCTTTTTATTTCATTTTAAA [CACACA_negctrl_site964],8.68 ± 0.41
11,AAACAAAATGGTAACACACACATATATAAATATGTA [CACACA_site6994],9.38 ± 0.47
12,CTAAAATACAGACACACACACACATATATATATATA [CACACA_site4150],10.07 ± 0.021
13,ATTTAATTTTCCAAATGTACTTATATTTTTATGAAA [XGTACX_site6144],8.27 ± 0.4
14,AAATTCCACCAACACACACACATATAAATAAATAAA [CACACA_site1233],9.86 ± 0.42
15,TATGTTTTTACGTGTGTGCACTTTGTAGAGATAAGT,9.06 ± 0.38
16,GATATAAACGTATATGTACATATATATATATATATA [GTGCAC_negctrl_site186],10.1 ± 0.38
17,ATAAATACTAGGCACACACACATATAGATTTATATA [CACACA_site7064],9.77 ± 0.47
18,ATAAAATACATATAAACACACATATAAACCGACATA [CACACA_site2477],9.28 ± 0.38
19,AAAAAATTCATATATACACACACGCACATATATATA [CACACA_site4226],9.53 ± 0.13
20,GTATAATATGAACACACACACACACGCAAAAAAAAA [CACACA_site7036],10.19 ± 0.064
21,TAAAAGGATACATATACACACATATATATATATATA [CACACA_site2791],9.72 ± 0.13
22,TGAACTCATAGGAAAACACACATATGTGCAATATAT [CACACA_site6231],9.12 ± 0.36
23,TAGAAGCAGAAACACACACACATACATACACATACA [CACACA_site1467],9.87 ± 0.35

row,Sequence,gcPBM binding intensity (ln)
1,ATACGACAAATATAAAGTACAAGCTTGGTTTTTATA [XGTACX_site8103],8.88 ± 0.59
2,TACACAGACGGACACACACACACACTAGAAAAAAAA [CACACA_site4435],10.1 ± 0.59
3,CAAATACACGGACACACACACACAAAAAAAAAAAAA [CACACA_site6385],10 ± 0.71
4,GTATATTTAAATAAAAGTACGTAAAGATATATTTAA [XGTACX_site8087],8.86 ± 0.57
5,ATATACAATACAAAAACACACACAAAAAAAGAAAAG [CACACA_site8668],9.59 ± 0.4
6,AAAAAAAAAAAACACACACACACATACACATACATA [CACACA_site2858],10.1 ± 0.22
7,TTTTGAAGAAAATTCTTTTTTTTTTTTTTTTGTAAA [CACACA_negctrl_site102],7.76 ± 0.65
8,TTGGCATACGGACACACACACACACCCAGACATATA [CACACA_site4492],9.84 ± 0.18
9,AAAATACACGCATACACACACACACCGACACATATA [CACACA_site4523],10.4 ± 0.28
10,TGTGTATAAATATACACACACATATAAATATTTTAA [CACACA_site7005],9.09 ± 0.35
11,TCATAGTATGGACACACACACACACCCATATATATA [CACACA_site5033],10 ± 0.25
12,AAAAATTTGGCATACACACACACACGCACACGCACA [CACACA_site6422],10.2 ± 0.21
13,AAAAAAAAAAAAAACACACACACACCCATAAATATA [CACACA_site151],10.2 ± 0.15
14,AATAAATAAATACATCTCAGTATATAAACAAACAAA [CACACA_negctrl_site1604],8.89 ± 0.51
15,ATTTTGATGATGTATGCACACATTGAAAATGAGAAA [CACACA_site2916],8.97 ± 0.57
16,AAAAATTTGGCATACACACACACACCCACACCCACA [CACACA_site587],10.03 ± 0.042
17,AAAAAAAAAAGAAACACACACATATATATATAGAAT [CACACA_site1777],9.44 ± 0.39
18,TAAAAAGGAAGACACACACACACATATATAAATATA [CACACA_site7657],10.2 ± 0.34
19,ATTCTTAAATGTGGTTGTACATATTATCACCTTTAA [XGTACX_site8188],8.75 ± 0.42
20,ATAATTTTCCATATTTGTACATATTTTTTTCCCTTG [XGTACX_site8146],8.92 ± 0.59
21,TTTAATTTGTTATACACACACAAAAAAAATTATAAA [CACACA_site3937],8.93 ± 0.46
22,AAATATAAAAATAGCACACATATATACCTATATATA [CACACA_site4204],8.99 ± 0.38

# Source: the supplement of paper PMC11417369
